# Test results taken from PubChem BioAssay AID686979 (National Center for Advancing Translational Sciences (NCATS), 2013).
# Where “and” joins values, the source holds several entries; their conditions need not be identical. Equal values may be shown once. Hit rate of the full screen: of about 420,000 compounds, about 50,000 (12%) were called active. About 26% were inconclusive and are not listed. Only a selection was taken, and actives are over-represented in it overall. A number with no mark means an inactive call. Calls follow the shape of the dose curve; as a rule, active = well fitted inhibition curve with a large enough effect; inconclusive = small, poorly fitted or top-dose-only effect; inactive = flat fitted curve, though single readings scatter.
# Experiment: qHTS for Inhibitors of human tyrosyl-DNA phosphodiesterase 1 (TDP1): qHTS in cells in presence of CPT; also: nearly all actives have a fitted effect of over 55% in size
# Conditions: chicken DT40 Tdp1-/-;hTDP1 cells + 20 nM CPT, ATP luminescence, 48 h; series mostly up to 46.2 µM; activity change, negative = growth inhibition: at the top concentration
# Source text: Human tyrosyl-DNA phosphodiesterase 1 (TDP1) is a novel repair gene, and we propose to use it as a new target for anticancer drug development. TDP1 is not an essential protein, but under treatment with topoisomerase I poison (camptothecin: CPT), TDP1 works as a critical factor for cell survival. To directly identify novel TDP1 inhibitors active in a cellular environment, we have knocked-out the Tdp1 gene in chicken DT40 cells (Tdp1-/-) and generated a complemented counterpart cells that contains a stable transfection of the human TDP1 gene (Tdp1-/-;hTDP1 cells). For the primary screen, Tdp1-/-;hTDP1 cells will be exposed to small molecules in the presence or absence of CPT, and their growth kinetics will be evaluated after 48 hours by measuring ATP activity. […] The hit compounds will then be evaluated in the presence or absence of CPT using Tdp1-/- cells. […] In tertiary assays, biochemical gel-based assays will be used to assess whether the hit compounds specifically target TDP1. To this end, we have screened this cell line against the MLSMR in two primary screens. In one screen we add CPT and in the other we screen in the absence of CPT; this AID represents the screen where CPT was present. NIH Chemical Genomics Center [NCGC] NIH Molecular Libraries Probe Centers Network [MLPCN] MLPCN Grant: MH095538 Assay Submitter (PI): Yves Pommier, NCI
# DT40-hTDP1 cells with 20 nM Camptothecin (add 20 microL of 1 mM CPT stock in 1 L of cell culture medium) were dispensed at 400 cells/5microL/well in tissue culture treated 1536-well white wall/solid bottom assay plates (Greiner Bio-One North America, NC, U.S.A.) using a Multidrop Combi 8 channel dispenser (Thermo Fisher, Waltham, MA, USA). 23 nL compounds and controls were transferred using the pin tool (Kalypsys, San Diego, CA, USA) to the assay plates. The assay plates were then incubated at 37 masculineC for a minimum 48 hr. Three microL of Cell Titer Glo solution was added to the plates and incubated at RT in dark for 30 min. Luminescence was read using ViewLux (Perkin Elmer) with 1 sec exposure slow speed, high gain and 2x binning.
# % is scaled to controls: 0 for no effect and ±100 for the full control effect; potency is read from the fitted curve at half-maximal effect.
SMILES,"activity change, negative = growth inhibition",Potency
O=C(c1ccccc1[N+](=O)[O-])N1CCC2(CC1)OCCO2,-10.9%,–
c1ccc(CCCCN2CCC(c3ccccc3)CC2)cc1,–,16.8 µM (active) and 23.1 µM (active)
CNC(=O)O/N=C(\N)Cc1csc2ccc(Cl)cc12,–,16.4 µM (active)
COc1ccc(NC(=O)N2CCC3(CC2)OCCO3)c(OC)c1,6.26%,–
Cn1c(O)c(C=NCCCC(=O)O)c(=O)n(C)c1=O,–,inactive
O=[N+]([O-])c1ccc(Cl)c(Cl)c1,8.09%,–
CCOC(=O)CC(SP1(=S)OCC2(CCCCO2)C(C2CCCCO2)O1)C(=O)OCC (centres undefined),-21.8%,–
C/C(CCc1c[nH]c2ccccc12)=N\O,-8.5%,–
N#CC1=C(N)Oc2c(c(=O)oc3ccccc23)C1c1ccccc1OC(=O)c1cccs1 (centres undefined),–,18.4 µM (active)
Cc1cccc(-n2c(O)c(C=NC34CN5CN(CN(C5)C3)C4)c(=O)[nH]c2=O)c1,6.92%,–
CC1(C)OC[C@@H](COC(=O)CCc2ccc(OC[C@@H](O)CNCCNC(=O)N3CCOCC3)cc2)O1,4.8%,–
OCC#CC[N+]1(CC#Cc2ccccc2)CCCC1,-6.84%,–
Cc1cc(=O)oc2c(C)c(OCC(=O)N3CCN(Cc4ccc5c(c4)OCO5)CC3)ccc12,-22.7%,–
CC=C(C)C(=O)OC1CCN2CC=C(COC(=O)C(O)(C(C)OC)C(C)(C)O)C12 (centres undefined),-7.32%,–
O=C(CN1CCCC1=O)NCCc1ccccc1,2.72%,–
COc1ccc2cc1Oc1ccc(cc1)C[C@H]1c3cc(c(OC)cc3CCN1C)Oc1c(O)c(OC)cc3c1[C@H](C2)N(C)CC3,–,8.2 µM (active)
O=C(O)COc1ccccc1/C=C1\C(=O)NC(=O)N(CCC2=CCCCC2)C1=O,18.2%,–
CN(C)c1cccc(C(=O)Nc2nc3ccc(S(=O)(=O)NC(C)(C)C)cc3s2)c1,–,10.3 µM (active)
Cc1cc(C)cc(C(=O)N(CCc2ccccc2)C2=CC3CCC(C2)N3C)c1 (centres undefined),–,20.6 µM (active)
Cc1nc2ccccn2c1P(=S)(N1CCCCC1)N1CCCCC1,–,20.6 µM (active)
O=C(Nc1cccc2ccccc12)N1CCC2(CC1)OCCO2,1.32%,–
N[C@H](Cc1o[nH]c(=O)c1Cl)C(=O)O,14%,–

SMILES,"activity change, negative = growth inhibition",Potency
COc1ccc(C2Oc3c(I)c(OC)cc(OC)c3CC2O)cc1OC (centres undefined),-8.1%,–
Nc1ccc(Cc2ccc(N)c(Cl)c2)cc1Cl,-10.3%,–
C[C@@H]1CC[C@@]2(OC1)O[C@H]1C[C@H]3[C@@H]4CC=C5C[C@@H](O)[C@H](O)C[C@]5(C)C4CC[C@]3(C)[C@H]1[C@@H]2C (some centres undefined),–,20.6 µM (active)
CCOC(=O)c1cccc(C2=C(CNC(=O)c3ccncc3)[C@H]3CC[C@@H](C2)N3Cc2ccccc2)c1,-27.1%,–
CC1CCCN1CCC(C(N)=O)(c1ccccc1)c1ccccc1 (centres undefined),-7.87%,–
Cc1cc(N2C(=O)C3CCCN3C2c2ccc(Cl)c(Cl)c2)no1 (centres undefined),6.24%,–
CCOP(=O)(OCC)C(O)c1ccc(OC)cc1OC (centres undefined),5.05%,–
COc1ccc(CCn2c(O)c(C=NCCCn3ccnc3)c(=O)[nH]c2=O)cc1OC,20.8%,–
Cc1c(C(=O)O)cccc1-n1c(C)cc(/C=C2\C(=O)NC(=O)N(c3ccc4c(c3)OCO4)C2=O)c1C,22.5%,–
Cc1ccc(N2C(=O)NC(=O)C(CCc3ccncc3)(Cc3cccc(Cl)c3Cl)C2=O)cc1 (centres undefined),-5.48%,–
CNC(=S)N/N=C1\C2CN3CCN(C2)CC1(c1ccccc1)C3,-7.02%,–
COC12CC[C@@]3(C[C@@H]1C(C)(O)C(C)(C)C)[C@H]1Cc4ccc(O)c5c4[C@@]3(CCN1CC1CC1)[C@H]2O5 (some centres undefined),–,24.1 µM (active)
C/C(=C\C=C/[C@@H](C)C(=O)O)[C@H]1CN[C@H](C(=O)O)[C@@H]1CC(=O)O,-0.395%,–
O=C(CCC(=O)N1C[C@H]2C[C@@H](C1)c1cccc(=O)n1C2)NCc1ccccc1C(F)(F)F,–,inactive
C#C[C@]1(OC(=O)CCCCCC)CC[C@H]2[C@@H]3CCC4=CC(=O)CC[C@@H]4[C@H]3CC[C@@]21C,12.4%,–
CCN(CC)c1ccc([N+](=O)[O-])c2cccnc12,15.9%,–
Cc1ccc(P(=S)(c2ccc(C)o2)N2CCOCC2)o1,-13.2%,–
CN1CCC(OC(=O)c2cccc(F)c2)CC1,-5.62%,–
O=C1NC(=O)N(Cc2ccco2)C(=O)/C1=C\c1ccc(-c2ccc(F)cc2)o1,–,20.6 µM (active)
O=c1c2ccccc2nc(-c2ccccc2)n1-c1ccccn1,-16.3%,–
CC/C(=N\NC(=O)c1ccccc1O)c1c(O)n(Cc2ccccc2)c(=O)[nH]c1=O,–,inactive
CC(Cc1cccs1)NCc1ccc(Cl)cc1 (centres undefined),-21%,–

SMILES,"activity change, negative = growth inhibition",Potency
CCc1nnc(NS(=O)(=O)c2ccc(N=Cc3c(O)n(-c4ccccc4)c(=O)[nH]c3=O)cc2)s1,-0.935%,–
COc1ccc(Br)cc1CNCCc1cccc(Cl)c1,–,18.4 µM (active)
CC(CC(C#N)(c1ccccc1)c1ccccc1)N1CCCCC1 (centres undefined),14.4%,–
COc1ccc(CNC(=O)c2cc3c(-c4ccccc4F)nn(C)c3s2)c(OC)c1,–,4.11 µM (active)
CC1=CC(=O)C2=C(C)C[C@H](O)[C@H]3[C@H](C)C(=O)O[C@@H]3C12 (some centres undefined),-1.15%,–
CCOC(=O)C1=C(C)OC(N)=C(C(=O)OC)C12C(=O)Nc1ccc(Br)cc12 (centres undefined),-0.924%,–
CCCOC(=O)C1C2c3ccccc3C(c3ccccc32)C1C(=O)O (centres undefined),1.5%,–
CC1([N+](=O)[O-])COP(=O)(Nc2ccc(F)cc2)OC1 (centres undefined),0.366%,–
COC(=O)N(c1ccc(OC)cc1)P1(=S)OCCC(C)O1 (centres undefined),–,14.6 µM (active)
CCOC(=O)c1c(C)c(C(=O)N2CCC3(CC2)OCCO3)c(C)n1CC,-15.2%,–
CN(C)P(=S)(Nc1ccccc1)C(Cl)(Cl)Cl (centres undefined),-3.66%,–
CCNc1nc2[nH]c(=O)c3c(c2s1)OC(N)=C(C#N)C3c1cccs1 (centres undefined),-26.8%,–
CCN1c2nc3c(C)cccn3c(=O)c2CC2(C(=O)N(C)C(=O)N(C)C2=O)C1C (centres undefined),0.865%,–
CCCCC/C=C\C/C=C\C/C=C\C/C=C\CCCCCC(=O)NCCO,-4.85% [at 4.12 µM],–
O=c1[nH]c(=O)n(Cc2ccccc2)c(O)c1/C=N/Nc1c(F)c(F)c(F)c(F)c1F,-13.6%,–
COC1C(O)C(C)OC(OC2CCC3(C=O)C(CCC4C3CCC3(C)C(C5=CC(=O)OC5)CCC43O)C2)C1O (centres undefined),–,0.206 µM (active)
CC[N+](C)(CC)CCC[n+]1c(-c2ccccc2)c2cc(N)ccc2c2ccc(N)cc21,–,2.58 µM (active)
C[C@H]1CN([C@@H](C)CO)C(=O)CCCn2nncc2CO[C@H]1CN(C)C(=O)Oc1ccccc1,-12.4%,–
COc1ccc(Cn2c(O)c(/C=C3/C=CC=N3)c(=O)[nH]c2=O)cc1,–,20.6 µM (active)
CCOP(=O)(OCC)C(NC(=O)c1ccc(OC)cc1)C(Cl)(Cl)Cl (centres undefined),-22.4%,–
